Experimental data from the supplement of paper PMC8285479.
Counter-ions that a name gives are not always drawn. ± gives the standard deviation of the averaged measurements. Over roughly 1,900 compounds, “normalised cell viability (NPI; 0 = phenylarsine oxide control, 1 = DMSO control)” has its median near 1; the lowest 2% begin near 0.039. The entries come from a sample that favours the lowest values as a whole.

System: NCI-H1944
Assay: normalised cell viability (NPI; 0 = phenylarsine oxide control, 1 = DMSO control) (fraction of DMSO control); NCI-H1944 is a non-small cell lung cancer line; higher = more viable cells (less compound toxicity)
Conditions: 6 days
[1] = glucocorticoid arm: hydrocortisone 2.75 uM co-treatment, compound 1 µM
[2] = glucocorticoid arm: hydrocortisone 2.75 uM co-treatment, compound 5 µM
[3] = glucocorticoid arm: hydrocortisone 2.75 uM pre-treated 2 days and continued, compound 1 µM
[4] = glucocorticoid arm: hydrocortisone 2.75 uM pre-treated 2 days and continued, compound 5 µM
[5] = glucocorticoid arm: vehicle, compound 1 µM
[6] = glucocorticoid arm: vehicle, compound 5 µM
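Also: CTB read-out in 384-well plates, triplicate wells, NPI normalised per plate against 1 µM phenylarsine oxide (0) and 0.1% DMSO (1) controls.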

Structure (SMILES): OC[C@H]1O[C@@H](n2cnc3c(Nc4ccccc4)ncnc32)[C@H](O)[C@@H]1O [N6-Phenyladenosine]
- normalised cell viability [1]: 1 ± 0.014
- normalised cell viability [2]: 1.01 ± 0.011
- normalised cell viability [3]: 1.02 ± 0.022
- normalised cell viability [4]: 1.013 ± 0.0058
- normalised cell viability [5]: 1.01 ± 0.01
- normalised cell viability [6]: 1.002 ± 0.0076

Structure (SMILES): COc1[nH]c2ccc(F)cc2c1C(=O)OCC1CCN(CCNS(C)(=O)=O)CC1.NS(=O)(=O)O
- normalised cell viability [1]: 1.023 ± 0.0058
- normalised cell viability [2]: 0.955 ± 0.011
- normalised cell viability [3]: 1.017 ± 0.0058
- normalised cell viability [4]: 0.989 ± 0.021
- normalised cell viability [5]: 0.9993 ± 0.0011
- normalised cell viability [6]: 1.007 ± 0.0058

Structure (SMILES): N[C@@H](Cc1c[nH]c2ccccc12)C(=O)O [L-Tryptophan]
- normalised cell viability [1]: 1.01
- normalised cell viability [2]: 1.027 ± 0.0058
- normalised cell viability [3]: 1.03 ± 0.032
- normalised cell viability [4]: 1.033 ± 0.0058
- normalised cell viability [5]: 0.999 ± 0.001
- normalised cell viability [6]: 1.003 ± 0.0058

Structure (SMILES): CN(C)Cc1ccc(S(=O)(=O)n2ccc(/C=C/C(=O)NO)c2)cc1 [Resminostat]
- normalised cell viability [1]: 0.941 ± 0.011
- normalised cell viability [2]: 0.92 ± 0.018
- normalised cell viability [3]: 0.961 ± 0.011
- normalised cell viability [4]: 1.023 ± 0.0058
- normalised cell viability [5]: 1.001 ± 0.0081
- normalised cell viability [6]: 0.214 ± 0.026

Structure (SMILES): O=C(/C=C/c1ccc(CN(CCO)CCc2c[nH]c3ccccc23)cc1)NO [LAQ824 (Dacinostat)]
- normalised cell viability [1]: 0.00706 ± 0.0016
- normalised cell viability [2]: -0.000483 ± 0.0039
- normalised cell viability [3]: 0.0151 ± 0.00085
- normalised cell viability [4]: 0.00158 ± 0.00078
- normalised cell viability [5]: 0.0063 ± 0.00096
- normalised cell viability [6]: -0.000399 ± 0.00047

Structure (SMILES): Ic1ccc(N2CCN(Cc3c[nH]c4ncccc34)CC2)cc1 [L-750,667 trihydrochloride]
- normalised cell viability [1]: 0.969 ± 0.003
- normalised cell viability [2]: 0.883 ± 0.014
- normalised cell viability [3]: 0.99 ± 0.0044
- normalised cell viability [4]: 0.999 ± 0.087
- normalised cell viability [5]: 0.988 ± 0.011
- normalised cell viability [6]: 0.998 ± 0.019

Structure (SMILES): CC1CCN=C(N)S1 (racemic) [(±)-AMT hydrochloride]
- normalised cell viability [1]: 0.982 ± 0.015
- normalised cell viability [2]: 0.968 ± 0.015
- normalised cell viability [3]: 0.9923 ± 0.0067
- normalised cell viability [4]: 0.975 ± 0.0071
- normalised cell viability [5]: 0.9907 ± 0.0095
- normalised cell viability [6]: 0.9677 ± 0.0046

Structure (SMILES): OCc1ccc(-c2ccc(-c3ccc(CO)s3)o2)s1
- normalised cell viability [1]: 0.979 ± 0.0061
- normalised cell viability [2]: 0.0751 ± 0.0071
- normalised cell viability [3]: 1.017 ± 0.0058
- normalised cell viability [4]: 0.358 ± 0.022
- normalised cell viability [5]: 0.621 ± 0.045
- normalised cell viability [6]: 0.0128 ± 0.0026

Structure (SMILES): CCc1ccc(/C=C2/SC(=S)NC2=O)cc1
- normalised cell viability [1]: 1.01 ± 0.017
- normalised cell viability [2]: 1.06 ± 0.011
- normalised cell viability [3]: 1.04
- normalised cell viability [4]: 1.04 ± 0.021
- normalised cell viability [5]: 1.007 ± 0.0058
- normalised cell viability [6]: 1.013 ± 0.0058

Structure (SMILES): COC(=O)C(N)Cc1ccc(Cl)cc1 (racemic) [DL-p-Chlorophenylalanine methyl ester hydrochloride]
- normalised cell viability [1]: 1.02 ± 0.01
- normalised cell viability [2]: 1.02 ± 0.015
- normalised cell viability [3]: 1.017 ± 0.0058
- normalised cell viability [4]: 1.02 ± 0.014
- normalised cell viability [5]: 1.006 ± 0.0069
- normalised cell viability [6]: 1.017 ± 0.0058

Structure (SMILES): NC[C@@H]1O[C@H](C23CC4CC(CC(C4)C2)C3)Cc2c1ccc(O)c2O
- normalised cell viability [1]: 1.01 ± 0.012
- normalised cell viability [2]: 0.0562 ± 0.02
- normalised cell viability [3]: 1.01 ± 0.011
- normalised cell viability [4]: 0.996 ± 0.077
- normalised cell viability [5]: 1.01 ± 0.011
- normalised cell viability [6]: 0.0119 ± 0.0027

Structure (SMILES): CCCCCCCCCCCCCCCC(=O)OC(CC(=O)O)C[N+](C)(C)C (racemic) [Palmitoyl-DL-Carnitine chloride]
- normalised cell viability [1]: 1.02 ± 0.011
- normalised cell viability [2]: 0.975 ± 0.014
- normalised cell viability [3]: 1.013 ± 0.0058
- normalised cell viability [4]: 0.863 ± 0.28
- normalised cell viability [5]: 1.007 ± 0.0058
- normalised cell viability [6]: 1.02 ± 0.02

Structure (SMILES): CC(C=CC(=O)NO)=CC(C)C(=O)c1ccc(N(C)C)cc1 (configuration not stated) [Trichostatin A (TSA)]
- normalised cell viability [1]: 0.0292 ± 0.0042
- normalised cell viability [2]: -0.000733 ± 0.0048
- normalised cell viability [3]: 0.937 ± 0.098
- normalised cell viability [4]: 0.00269 ± 0.00055
- normalised cell viability [5]: 0.00709 ± 0.0011
- normalised cell viability [6]: 8.2e-05 ± 0.00089

Structure (SMILES): Cc1ccc(C(=O)c2cc(/C=C/C(=O)NO)n(C)c2)cc1
- normalised cell viability [1]: 1 ± 0.022
- normalised cell viability [2]: 1.02 ± 0.02
- normalised cell viability [3]: 1 ± 0.021
- normalised cell viability [4]: 1.02 ± 0.017
- normalised cell viability [5]: 0.9928 ± 0.0048
- normalised cell viability [6]: 0.995 ± 0.022

Structure (SMILES): CC(/C=C/C(=O)NO)=C\[C@@H](C)C(=O)c1ccc(N(C)C)cc1 [Trichostatin A]
- normalised cell viability [1]: 2.17e-05 ± 0.00056
- normalised cell viability [2]: 0.000584 ± 0.0001
- normalised cell viability [3]: 0.00474 ± 0.0016
- normalised cell viability [4]: 0.00101 ± 0.0013
- normalised cell viability [5]: -0.000312 ± 0.00084
- normalised cell viability [6]: 0.000187 ± 0.00072

Structure (SMILES): CN1CCC[C@@H]1c1cccnc1.Cc1ccc(C(=O)O[C@H](C(=O)O)[C@@H](OC(=O)c2ccc(C)cc2)C(=O)O)cc1 [(+)-Nicotine (+)-di-p-toluoyl tartrate]
- normalised cell viability [1]: 1.03 ± 0.015
- normalised cell viability [2]: 1.02 ± 0.016
- normalised cell viability [3]: 1.03 ± 0.01
- normalised cell viability [4]: 1.03 ± 0.021
- normalised cell viability [5]: 1.027 ± 0.0058
- normalised cell viability [6]: 1.03 ± 0.015

Structure (SMILES): CC1CN(S(=O)(=O)c2cccc3cnccc23)CCN1 (configuration not stated)
- normalised cell viability [1]: 0.9777 ± 0.0078
- normalised cell viability [2]: 0.966 ± 0.025
- normalised cell viability [3]: 0.9933 ± 0.0051
- normalised cell viability [4]: 1.01 ± 0.091
- normalised cell viability [5]: 0.9757 ± 0.0074
- normalised cell viability [6]: 0.9753 ± 0.0076

Structure (SMILES): Oc1cc2c(c(Cl)c1O)CCNCC2c1ccccc1 (racemic) [(±)-6-Chloro-PB hydrobromide]
- normalised cell viability [1]: 1.007 ± 0.0058
- normalised cell viability [2]: 1.04 ± 0.023
- normalised cell viability [3]: 1.03 ± 0.015
- normalised cell viability [4]: 1.05 ± 0.01
- normalised cell viability [5]: 1.02 ± 0.01
- normalised cell viability [6]: 1.02

Structure (SMILES): O=C(c1ccc2c(c1)OCCO2)N1CCCCC1
- normalised cell viability [1]: 1.005 ± 0.0092
- normalised cell viability [2]: 1 ± 0.017
- normalised cell viability [3]: 1.01
- normalised cell viability [4]: 1 ± 0.017
- normalised cell viability [5]: 0.9913 ± 0.0096
- normalised cell viability [6]: 0.9947 ± 0.0021

Structure (SMILES): O=C1O/C(=C/Br)CCC1c1cccc2ccccc12 (configuration not stated) [Bromoenol lactone]
- normalised cell viability [1]: 1.02
- normalised cell viability [2]: 1.02 ± 0.026
- normalised cell viability [3]: 1.01 ± 0.01
- normalised cell viability [4]: 1.02
- normalised cell viability [5]: 0.998 ± 0.013
- normalised cell viability [6]: 1.01

Structure (SMILES): CCOC(=O)C1=CN(Cc2ccccc2)C=C(C(=O)OCC)C1c1ccccc1
- normalised cell viability [1]: 0.995 ± 0.018
- normalised cell viability [2]: 1.01 ± 0.026
- normalised cell viability [3]: 1 ± 0.019
- normalised cell viability [4]: 1.01 ± 0.021
- normalised cell viability [5]: 0.993 ± 0.0059
- normalised cell viability [6]: 1.003 ± 0.01

Structure (SMILES): O=C(O)c1cc(O)c2ccc(Cl)cc2n1 [7-Chlorokynurenic acid]
- normalised cell viability [1]: 1.002 ± 0.0069
- normalised cell viability [2]: 0.974 ± 0.0072
- normalised cell viability [3]: 1.01 ± 0.015
- normalised cell viability [4]: 0.9873 ± 0.0046
- normalised cell viability [5]: 1.01 ± 0.01
- normalised cell viability [6]: 0.997 ± 0.0036

Structure (SMILES): N=C(N)NCCCCN [Agmatine sulfate]
- normalised cell viability [1]: 1.017 ± 0.0058
- normalised cell viability [2]: 1 ± 0.025
- normalised cell viability [3]: 1.003 ± 0.0058
- normalised cell viability [4]: 1 ± 0.025
- normalised cell viability [5]: 0.986 ± 0.012
- normalised cell viability [6]: 0.997 ± 0.011

Structure (SMILES): CC(C)C[C@H](NC(=O)[C@H](Cc1ccccc1)NC(=O)c1cnccn1)B(O)O [Bortezomib]
- normalised cell viability [1]: 0.281 ± 0.011
- normalised cell viability [2]: 0.0356 ± 0.0084
- normalised cell viability [3]: 0.669 ± 0.035
- normalised cell viability [4]: 0.28 ± 0.054
- normalised cell viability [5]: 0.00407 ± 0.00064
- normalised cell viability [6]: 0.00157 ± 0.00063

Structure (SMILES): CC(C)C[C@H](NC(=O)[C@H](O)[C@H](N)Cc1ccccc1)C(=O)O [Epibestatin hydrochloride]
- normalised cell viability [1]: 1.003 ± 0.0064
- normalised cell viability [2]: 0.9953 ± 0.004
- normalised cell viability [3]: 0.9977 ± 0.004
- normalised cell viability [4]: 0.9947 ± 0.005
- normalised cell viability [5]: 0.9957 ± 0.0067
- normalised cell viability [6]: 1.007 ± 0.0058

Structure (SMILES): CC(C)C[C@H](NC(=O)[C@@H](O)[C@H](N)Cc1ccccc1)C(=O)O [Bestatin hydrochloride]
- normalised cell viability [1]: 0.996 ± 0.0046
- normalised cell viability [2]: 1.02 ± 0.011
- normalised cell viability [3]: 0.989 ± 0.01
- normalised cell viability [4]: 1.02 ± 0.033
- normalised cell viability [5]: 0.979 ± 0.012
- normalised cell viability [6]: 0.9903 ± 0.0015

Structure (SMILES): CC(C)C[C@H](NC(=O)[C@H](Cc1ccccc1)NC(=O)c1cnccn1)B(O)O [Bortezomib (Velcade)]
- normalised cell viability [1]: 0.352 ± 0.024
- normalised cell viability [2]: 0.0578 ± 0.0037
- normalised cell viability [3]: 0.677 ± 0.016
- normalised cell viability [4]: 0.351 ± 0.042
- normalised cell viability [5]: 0.00826 ± 0.0011
- normalised cell viability [6]: 0.000986 ± 0.0007
